# Source: PMC4336329 (PLoS ONE, 2015)
# Among all 310,000 compounds or so, about 14,000 (4.5%) showed an effect of 50% or more. The effect is printed as a negative number. The sample holds strong results, similar compounds and a random draw of the others, so the mix is not that of the screen.
# Target: human ether-à-go-go-related gene (hERG) potassium channel (human, UniProt Q12809)
# Assay: primary screen, population patch clamp on CHO cells stably expressing hERG; higher = less effect of the substance
# 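Further: peak tail current of the secondary pulse compared with the same well before compound.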
# Chain of human ether-à-go-go-related gene (hERG) potassium channel (Q12809 whole entry, looked up): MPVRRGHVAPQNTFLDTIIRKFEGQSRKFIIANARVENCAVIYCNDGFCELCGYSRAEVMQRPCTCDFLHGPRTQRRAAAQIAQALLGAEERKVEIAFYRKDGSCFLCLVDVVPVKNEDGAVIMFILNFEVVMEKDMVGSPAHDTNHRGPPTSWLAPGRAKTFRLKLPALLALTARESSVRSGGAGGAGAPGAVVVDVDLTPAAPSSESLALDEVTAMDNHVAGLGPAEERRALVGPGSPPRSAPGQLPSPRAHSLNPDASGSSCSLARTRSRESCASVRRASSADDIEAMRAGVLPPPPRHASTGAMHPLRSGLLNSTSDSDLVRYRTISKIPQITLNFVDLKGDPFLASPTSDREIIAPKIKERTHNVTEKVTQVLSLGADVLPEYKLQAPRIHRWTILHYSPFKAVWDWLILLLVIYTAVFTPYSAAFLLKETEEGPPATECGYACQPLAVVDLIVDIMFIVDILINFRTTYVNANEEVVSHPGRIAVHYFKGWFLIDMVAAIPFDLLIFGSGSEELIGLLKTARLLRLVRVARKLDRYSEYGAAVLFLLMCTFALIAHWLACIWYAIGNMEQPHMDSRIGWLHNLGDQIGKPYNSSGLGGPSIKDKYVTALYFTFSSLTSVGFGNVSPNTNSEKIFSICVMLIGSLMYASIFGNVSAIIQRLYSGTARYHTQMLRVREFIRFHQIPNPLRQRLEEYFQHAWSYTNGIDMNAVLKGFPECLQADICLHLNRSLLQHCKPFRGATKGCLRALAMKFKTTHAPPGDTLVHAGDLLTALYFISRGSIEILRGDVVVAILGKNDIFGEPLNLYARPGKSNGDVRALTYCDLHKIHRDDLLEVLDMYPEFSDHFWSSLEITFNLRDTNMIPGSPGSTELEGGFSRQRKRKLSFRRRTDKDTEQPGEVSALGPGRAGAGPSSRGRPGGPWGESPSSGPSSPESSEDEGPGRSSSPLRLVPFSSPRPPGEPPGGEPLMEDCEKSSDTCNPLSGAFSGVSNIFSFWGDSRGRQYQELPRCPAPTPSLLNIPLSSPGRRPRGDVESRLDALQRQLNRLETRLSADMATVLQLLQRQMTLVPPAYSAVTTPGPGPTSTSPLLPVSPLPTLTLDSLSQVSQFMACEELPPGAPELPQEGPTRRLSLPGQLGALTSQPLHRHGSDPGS
row,Compound,"hERG current change (%, negative = inhibition) at 10uM [%]"
1,COc1ccc2c(c1)c(C(=O)N/N=C/c1ccc(OC)c(OC)c1)c(C)n2C,-39.2
2,COc1ccc(S(=O)(=O)N2CCOCC2)cc1C(=O)NCc1ccccc1CN1CCCC1,-20.6
3,CCCN1CCC(=O)N([C@H](COc2ccccc2)CC(C)C)CC1,-81.9
4,CC(C)C(=O)c1cn(Cc2ccc(C#N)cc2)c2ccccc12,-75.6
5,CCOC(=O)N1CCN(C(=O)Cn2ncc3c2-c2ccccc2OC3)CC1,-3.57
6,CCOC(=O)C(C)Oc1c(Br)cc(C2NC(=O)NC(C)=C2C(C)=O)cc1OCC (centres unmarked),3.1
7,COc1cccc(C(=O)C2CCCN(Cc3cn(C)nc3-c3ccccc3)C2)c1 (centres unmarked),-68.8
8,CN(C)/C=N/c1nc2nccc(-c3ccc(F)cc3)n2n1,13.8
9,COc1ccc(CC(=O)NCC2CCCN(Cc3cccc(C(F)(F)F)c3)C2)cc1 (centres unmarked),-28
10,Cc1oc(-c2cccs2)nc1CN1CCC(CO)(CCOc2ccccc2)CC1,-67
11,Cc1cc(C)c2nc(N3CCC(C(=O)NCCCN4CCCC4=O)CC3)sc2c1,-25.5
12,CC(=O)Nc1ccc(NC(=O)COC(=O)c2ccccc2SCC(=O)N2CCCC2)cc1,5.48
13,CC(=O)Nc1cc(C)nn1-c1nc(C)cc(C)n1,25.4
14,CN(C(=O)CSc1nc2cc(C(=O)O)ccc2c(=O)n1Cc1ccccc1)C1CCS(=O)(=O)C1 (centres unmarked),37.8
15,O=C(O)CCC(=O)N1CCN(c2ccccn2)CC1,9.16
16,CCN(CC)CCOC(=O)c1ccc(Cl)cc1Cl.Cl,-55.4
17,Cc1ccc(S(=O)(=O)Nc2ccc3c(c2)nc(CCN2CCN(c4ccccn4)CC2)n3C)cc1,-84.6
18,COc1ccc(C(=O)COC(=O)c2ccn(C)n2)cc1,-14.5
19,COc1ccc2[nH]c(=O)c(-c3nnn(-c4ccccc4)n3)cc2c1,-1.01
20,Cc1cc(C)c(NC(=S)NC(=O)c2c(Cl)c(C)nn2C)c([N+](=O)[O-])c1,12.2
21,CC(=O)Nc1ccc(CN2CCCC(CCC(=O)NCc3ccccc3F)C2)cc1 (centres unmarked),-8.19
22,CN(CCCC(=O)NC1CC(C)(C)NC(C)(C)C1)S(=O)(=O)c1ccc([N+](=O)[O-])cc1,12.5
23,CC(CN1C(C)CCCC1C)OC(=O)c1ccc(Cl)cc1Cl (centres unmarked),-51.7
24,Cc1ccc(NC(=O)CN(C)C(=O)COC(=O)COc2ccc(C#N)cc2)cc1,-24.2
25,COc1ccc(Nc2ncnc3ccccc23)c(OC)c1.Cl,-10.2
26,Cc1cc2cc(CNC(=S)NC3CCCCC3)ccc2n1C,13.8
27,O=C(O)c1ccc(Cl)c(S(=O)(=O)N(Cc2ccccc2)c2ccccc2)c1,7.76

row,Compound,"hERG current change (%, negative = inhibition) at 10uM [%]"
1,COc1ccc(OC(C)C(=O)Nc2ccccc2F)cc1 (centres unmarked),13.1
2,COc1ccc(NC(=O)CC2C(=O)N(c3cccc(OC)c3)C(=O)N2C2CCCCC2)cc1 (centres unmarked),13.4
3,CC(C)Oc1ccc(NC(N)=O)cc1,1.14
4,COc1cc(-c2[nH]ncc2CN2CCN(c3cccc(C)n3)CC2)cc(OC)c1OC,-47.3
5,CCCCCCN1C=CC=C/C1=C/C=C(C#N)C#N,-76.5
6,COc1ccc2c(c1)c(C(=O)O)c(C)n2C(C)C,13.3
7,COc1ccc(C(OCC(O)CNCCc2ccccc2)c2ccc(OC)cc2)cc1.O=C(O)C(=O)O (centres unmarked),-63.7
8,Cc1c(CCOC(=O)C23CC4(C)CC(C)(CC(C)(C4)C2)C3)sc[n+]1CC(=O)c1ccccc1.[Br-],-19.5
9,CN(C)CCN(CC1CCCN(Cc2ccccc2F)C1)C(=O)c1ccc(F)cc1 (centres unmarked),3.46
10,CCN(CC)S(=O)(=O)c1cccc(-c2nnc(SCc3nc4ccccc4s3)o2)c1,-3.82
11,O=C(CCN1CCN(CCO)CC1)Nc1cccc(Br)c1,-19
12,COC(=O)c1c(NC(=O)CCCC(=O)O)sc2c1CCCCC2,12.2
13,COc1ccc(CCNC(=O)CSc2nnc3ccc(-c4ccccn4)nn23)cc1,-51.6
14,CCCCCn1cnc2c(sc3nc4c(cc32)CSC(C)(C)C4)c1=O,-14.5
15,CCOC(=O)c1sc(NC(=O)COc2ccc3c(c2)OCO3)nc1C,7.47
16,O=C(Nc1ncccc1Cl)C(Sc1ccccc1)c1ccccc1 (centres unmarked),8.58
17,Cc1ccc(OCCCCCCN2CCNCC2)cc1.O=C(O)C(=O)O,-11.6
18,COc1ccc(C(=O)NC(C)CCc2ccccc2)c(OC)c1 (centres unmarked),-26.3
19,Oc1cccc(-c2nc3c4c(ncn3n2)-c2ccccc2CC42CCCC2)c1,-7.64
20,CN(CCc1ccccn1)C1CC(=O)N(c2ccc(Cl)cc2)C1=O (centres unmarked),6.39
21,COc1cc(/C=C/C(=O)O)cc(OC)c1O,2.08
22,CCCCSCCCNC(=O)c1cn(C)c2ccc(S(=O)(=O)N3CCCC3)cc2c1=O,11.2
23,C/C(Cl)=C\Cn1c(O)c(N=NC(N)=S)c2cc(Br)ccc21,8.96
24,Cc1nc2ccc(C(=O)N(C)CC3CCCN(CCc4ccc(Cl)cc4)C3)cc2[nH]1 (centres unmarked),-61.2
25,CC(=O)n1cc([C@H]2C=C(C(=O)O)O[C@@H](OCCCCO)C2)c2ccccc21,0.0595
26,CC1=C(C(=O)OC(C)C)C2(O)C(=O)c3ccccc3C2(O)N1 (centres unmarked),12
